PubChem BioAssay AID434989 (The Scripps Research Institute Molecular Screening Center, 2010)
Out of some 330,000 compounds screened, about 1,400 (0.42%) were called active.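 Rule for the calls: active = inhibition above its plate's threshold, mean inhibition of all tested compounds on the plate plus 3 SD (cut at about 37% in these data); inactive = the rest.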 Many of the other results were omitted from the sample, so actives are more common in it than they were.

Target: Orexin/Hypocretin receptor type 1 (Homo sapiens) (UniProt O43613)
Assay: blockers of orexin-A calcium signaling via HCRTR1 – fluorescence, CHO/OX1R cells, Fluo-8 calcium, primary screen (AID 434989);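 note: 0% = orexin A challenge wells and 100% = SB-334867-A antagonist wells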
Settings: Fluo-8 calcium fluorescence, at 5 µM, stronger effect = higher value

Chain of Orexin/Hypocretin receptor type 1 (Homo sapiens) (O43613 whole entry, looked up): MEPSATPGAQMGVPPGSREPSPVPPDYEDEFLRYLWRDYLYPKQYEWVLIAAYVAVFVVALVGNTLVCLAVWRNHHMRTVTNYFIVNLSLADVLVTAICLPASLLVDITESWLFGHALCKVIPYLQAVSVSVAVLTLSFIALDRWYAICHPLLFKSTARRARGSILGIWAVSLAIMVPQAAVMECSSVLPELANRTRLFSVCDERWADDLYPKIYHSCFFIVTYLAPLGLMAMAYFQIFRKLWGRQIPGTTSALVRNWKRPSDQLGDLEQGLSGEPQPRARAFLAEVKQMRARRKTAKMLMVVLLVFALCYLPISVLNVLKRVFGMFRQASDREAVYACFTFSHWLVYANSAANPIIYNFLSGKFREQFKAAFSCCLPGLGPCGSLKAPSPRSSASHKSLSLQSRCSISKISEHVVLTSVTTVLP

Row | SMILES | inhibition
1 | CN(C)C(=O)CCc1ccc2c3c([nH]c2c1)[C@]1(C)[C@@H](C(=O)N2CCCCC2)C[C@H](CC(=O)NCCC2=CCCCC2)C(=O)N1CC3 | -30.3% (inactive)
2 | COc1ccc(NS(=O)(=O)c2ccc(C(=O)Nc3c(C)n(C)n(-c4ccccc4)c3=O)cc2)cc1 | 1.25% (inactive)
3 | CC(C)N(C(=O)[C@H]1C[C@H](CC(=O)NC(C)(C)C)C(=O)N2CCc3c([nH]c4ccc(Cl)cc34)[C@]12C)C(C)C | -33.8% (inactive)
4 | Cc1ccc(S(=O)(=O)N2CCN(c3ncnc4ccccc34)CC2)cc1 | 38.9% (inactive)
5 | COc1ccc2sc(-c3ccc(N(C)C)cc3)c(C#CCO)c2c1 | 61% (active)
6 | C=CCOc1cccc(C2C(C(=O)c3ccc(C)o3)=C(O)C(=O)N2c2nnc(C)s2)c1 (stereo not drawn) | 51% (active)
7 | CCCCCCCC(=O)NC(Nc1ccccc1OC)C(Cl)(Cl)Cl (stereo not drawn) | 51.6% (active)
8 | O=C(/C=C/c1ccc2c(c1)OCCO2)c1ccc(O)cc1 | -5.09% (inactive)
9 | Nc1ncnc2c1ncn2[C@@H]1O[C@H](CNCc2cccn2-c2nccs2)[C@@H](O)[C@H]1O | -6.54% (inactive)
10 | C=CC[C@H](CC(=O)NCCO)C(=O)N[C@@H](COC(=O)[C@@H](CC=C)Cc1ccc(F)cc1)Cc1c[nH]c2ccccc12 | -17.6% (inactive)
11 | Cc1ccc(S(=O)(=O)N(C)c2ccc(OCC(=O)OCc3ccc(C#N)cc3)cc2)cc1 | 0.88% (inactive)
12 | Cc1onc(-c2c(F)cccc2Cl)c1C(=O)OCC(=O)N1C(C)CCCC1C (stereo not drawn) | -24.4% (inactive)
13 | CCC(=O)c1ccc(OCC(=O)Nc2ccc3nc(C)sc3c2)cc1 | -9.93% (inactive)
14 | COc1ccc(N2C(=O)c3cccc4cccc(c34)C2=O)nn1 | -17.9% (inactive)
15 | Cc1cc(-c2csc(N)n2)c(C)n1Cc1ccccc1 | -19.7% (inactive)
16 | CCOC(=O)Cn1c(-c2cccnc2Cl)nc2ccccc21 | -7.78% (inactive)
17 | COCCNC(=S)N/N=C/c1c(C)[nH]c2ccccc12 | -0.83% (inactive)
18 | CCNC(=O)CSc1nc(-c2ccccc2)cs1 | 4.28% (inactive)
19 | Cc1cccc(OCC(=O)OCC(=O)Nc2ccc(Cl)cn2)c1 | -10.8% (inactive)
20 | CN(C(=O)c1cccc(NC(=O)Cc2cccc([N+](=O)[O-])c2)c1)C1CCCCC1 | -12.3% (inactive)
21 | CCc1ccccc1OCC(=O)Nc1ccc(C)c(S(=O)(=O)N2CCCCCC2)c1 | 71.1% (active)
22 | CCOC(=O)N1CCN(C(=O)C2CCN(c3ncnc4c3sc3cccc(F)c34)CC2)CC1 | 65.7% (active)
23 | CN(C)C(=O)CCc1ccc2c3c([nH]c2c1)[C@]1(CCC2CCCC2)[C@@H](C(=O)N2CCOCC2)C[C@H](CC(=O)NCc2ccco2)C(=O)N1CC3 | -19.7% (inactive)
24 | C=CCC1(CC=C)CCCN1C(=O)c1cc(COc2ccc(-n3cncn3)cc2)on1 | 34.5% (active)
25 | COc1cccc(NC(=O)NCc2ccc(F)cc2)c1 | -1.97% (inactive)
26 | O=C(NNS(=O)(=O)c1c(F)cc(F)c(Cl)c1F)C12CC3CC(CC(C3)C1)C2 | 4.78% (inactive)
27 | C=CCOc1cccc(C2C(C(=O)c3ccc(C)o3)=C(O)C(=O)N2CCCn2ccnc2)c1 (stereo not drawn) | -1.44% (inactive)

Row | SMILES | inhibition
28 | C[C@]12c3[nH]c4ccc(Cl)cc4c3CCN1C(=O)[C@@H](CC(=O)NCCCn1ccnc1)C[C@@H]2C(=O)N1CCOCC1 | -3.04% (inactive)
29 | Cc1nn(C)cc1N1C(=O)c2cccc3c(N)ccc(c23)C1=O | 38.4% (active)
30 | CC(C#N)OC(=O)c1cccnc1SCC(=O)Nc1ccc2c(c1)OCO2 (stereo not drawn) | -1.89% (inactive)
31 | CCCCCCCCCCOC(=O)Cn1c(COc2ccc(C)cc2)[n+](C)c2ccccc21 | 51.1% (active)
32 | Cc1cccc(NS(=O)(=O)c2ccc(C)c(C(=O)NCc3cccnc3)c2)c1 | -9.11% (inactive)
33 | O=C(COC(=O)/C=C/c1ccc(Br)o1)Nc1cccc(S(=O)(=O)N2CCOCC2)c1 | -6.48% (inactive)
34 | O=C(NN=C1CCC(=NNC(=O)c2cccnc2)CC1)c1cccnc1 | -6.2% (inactive)
35 | CN(c1ccccc1)S(=O)(=O)c1cccc(NC(=O)Cc2ccc(Cl)cc2)c1 | 42.1% (active)
36 | COc1ccccc1NC(=O)CCCc1c[nH]c2ccccc12 | -3.22% (inactive)
37 | CC(C)(C)c1ccc(/C=C/C(=O)Nc2ncccn2)cc1 | -7.7% (inactive)
38 | N#Cc1nc(-c2cccc3ccccc23)oc1N | 56% (active)
39 | CN(Cc1ccccc1)C(=O)COC(=O)/C=C/c1ccc2c(c1)OCO2 | -11.9% (inactive)
40 | COc1ccccc1/C=N/Nc1nc(C)c(C(C)=O)s1 | -4.69% (inactive)
41 | CCOc1ccccc1Nc1nnc(SCC(=O)NCC2CCCO2)s1 (stereo not drawn) | -22.1% (inactive)
42 | CCOC(=O)C1CCN(c2ncnc3c2oc2ccc(Br)cc23)CC1 | -11.1% (inactive)
43 | COc1ccc(NC(=O)Nc2ccc3c(c2)C(=O)N([C@H](C)CO)C[C@H](C)[C@@H](CN(C)C(=O)Nc2ccc4c(c2)OCO4)O3)cc1 | 1.29% (inactive)
44 | CCC(C(=O)OCC(=O)Nc1ccc(C(=O)Nc2ccc(OC)cc2)cc1)c1ccccc1 (stereo not drawn) | -0.08% (inactive)
45 | Cc1ccc(C(=O)NCCNC(=O)c2cnccn2)cc1 | -1.97% (inactive)
46 | O=C(N/N=C/c1c(Cl)[nH]c2ccccc12)c1sc2ccccc2c1Cl | 92.7% (active)
47 | O=C1N[C@H](Cc2c[nH]c3ccccc23)COC(=O)[C@H](Cc2ccc(F)cc2)C/C=C\C[C@H]1CC(=O)N(CCO)Cc1ccccc1 | -2.05% (inactive)
48 | CCN(CC)C(=O)[C@H]1CC(CC(=O)NCc2ccco2)C(=O)N2CCc3c([nH]c4ccccc34)[C@]12C (stereo partly drawn) | -11.1% (inactive)
49 | CC(=O)C[C@H](O)CC(=O)[C@@H]1OC(=O)[C@@H](C)C/C=C\Cc2ccccc21 | -24.4% (inactive)
50 | Cc1c(NC(=O)C(C)OC(=O)c2ccccc2O)c(=O)n(-c2ccccc2)n1C (stereo not drawn) | -6.55% (inactive)
51 | Cc1ccccc1OCC(=O)Nc1ccc2c(c1)ncn2C | -11.8% (inactive)
52 | CCCCNC(=O)C(C)N(CCN(C)C)C(=O)CCCN1C(=O)NC(c2ccc(Cl)cc2)C(C(=O)OCc2ccccc2)=C1C (stereo not drawn) | -28.8% (inactive)
53 | Nc1nc(COC(=O)CCC(=O)c2ccc(Cl)cc2)nc(Nc2ccccc2)n1 | 67.8% (active)
